This is a sample that favours compounds with a hit; in the whole collection about 4% have one here.
DUSP3 inh – blocks human VHR1 dual specificity phosphatase. inhibition, % at 13.3 µM. P51452. recombinant VHR phosphatase, pNPP absorbance. hit rate 0.52% among 290,000. AID 1654; in the data active means inhibition above about 50%
BoNT F protease – inhibitors of Botulinum neurotoxin F light chain protease | Multiplex microsphere protease cleavage assay, flow cytometry | inhibition, % at 10 µM | hit rate 0.22% among 360,000 | AID 588497; in the data active means inhibition above about 35%, passing the limit was not always enough; inconclusive means no clear call, values can overlap the other calls
Autofluor counter – flagged as autofluorescent in microsphere protease counterscreen. compound autofluorescence counterscreen, microsphere flow cytometry; hits give high values. fluorescence intensity (no concentration beside the values). hit rate 3.1% among 360,000. AID 624483; in the data active means fluorescence intensity above about 16000; inconclusive means no clear call, values can overlap the other calls
BoNT A protease – inhibitors of Botulinum neurotoxin A light chain protease; AID 588499; inhibition, % at 10 µM; multiplex microsphere protease substrate cleavage, flow cytometry; hit rate 0.17% among 360,000
MazEF act – MazEF (E. coli) toxin RNase activation. FAM/BHQ RNA-DNA oligo cleavage fluorescence, 5 h. activation, % at 20 µM. hit rate 0.32% among 350,000. AID 504720; in the data active means activation above about 50%
Anthrax LF inh2 – anthrax lethal factor protease inhibition; P15917; multiplex microsphere protease cleavage assay, LF; inhibition, % at 10 µM; hit rate 0.12% among 360,000; AID 588501
Target sequence (P15917 whole entry, looked up): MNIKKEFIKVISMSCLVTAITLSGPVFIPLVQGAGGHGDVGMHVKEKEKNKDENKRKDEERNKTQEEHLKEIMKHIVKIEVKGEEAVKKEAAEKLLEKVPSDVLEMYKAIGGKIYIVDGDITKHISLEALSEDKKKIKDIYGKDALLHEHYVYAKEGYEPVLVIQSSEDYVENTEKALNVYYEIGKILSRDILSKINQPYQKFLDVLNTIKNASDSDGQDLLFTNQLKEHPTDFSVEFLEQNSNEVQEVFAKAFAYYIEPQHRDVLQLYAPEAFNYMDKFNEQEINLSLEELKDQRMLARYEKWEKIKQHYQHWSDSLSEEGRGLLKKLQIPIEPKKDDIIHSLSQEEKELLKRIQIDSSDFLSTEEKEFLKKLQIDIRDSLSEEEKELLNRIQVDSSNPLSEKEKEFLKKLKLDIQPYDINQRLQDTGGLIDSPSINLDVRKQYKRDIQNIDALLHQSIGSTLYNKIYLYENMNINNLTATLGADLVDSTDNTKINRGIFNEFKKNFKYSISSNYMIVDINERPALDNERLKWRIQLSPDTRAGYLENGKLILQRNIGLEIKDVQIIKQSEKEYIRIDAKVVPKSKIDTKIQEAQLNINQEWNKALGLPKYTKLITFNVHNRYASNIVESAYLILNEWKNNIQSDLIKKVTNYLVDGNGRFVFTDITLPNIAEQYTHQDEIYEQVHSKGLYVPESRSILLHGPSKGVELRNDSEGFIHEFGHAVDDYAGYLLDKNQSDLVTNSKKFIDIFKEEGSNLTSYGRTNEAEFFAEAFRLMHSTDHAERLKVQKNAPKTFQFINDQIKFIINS
BoNTA LC inh 1 – blocks botulinum neurotoxin A light chain protease; shares compounds with BoNT F protease; multiplex microsphere protease assay, flow cytometry; inhibition, % at 10 µM; hit rate 3% among 720; in the data active means inhibition above about 32%
BoNT-F LC CP1 – inhibitors of Botulinum neurotoxin F light chain protease. 720 tested, under 10 active. inhibition, % at 10 µM. multiplex microsphere protease cleavage assay, flow cytometry. shares compounds with BoNT F protease; call rule not given here
Anthrax LF CP1 – Bacillus anthracis lethal factor protease inhibition; shares compounds with BoNT F protease; multiplex microsphere protease cleavage assay, LF; inhibition, % at 10 µM; 720 tested, under 10 active; AID 602142; call rule not given here
Large screens that a line does not name were inactive (follow-up assays come after a bar, where shown). Unless noted, no stated cut-off is given here; in the data, active means inhibition above about 30%; inconclusive means no clear call, values can overlap the other calls; inactive means below that.

CCNc1ccc(S(=O)(=O)N(C)C)cc1NCC(=O)Nc1ccccc1Br	BoNT F protease 41 | BoNTA LC inh 1 inactive | BoNT-F LC CP1 inactive | Anthrax LF CP1 inactive
NC(=S)N/N=C/c1cc([N+](=O)[O-])ccc1Cl	none
CCSc1nc2c(c(=O)n(C)c(=O)n2C)n1Cc1ccc(Cl)cc1	none (no result: DUSP3 inh)
O=C(Nc1ccc2nc3ccccc3nc2c1)c1ccccc1	BoNT A protease 63 | BoNTA LC inh 1 39 | BoNT-F LC CP1 inactive | Anthrax LF CP1 inactive
O=C(NCc1ccco1)c1ccc(S(=O)(=O)c2cccc(S(=O)(=O)N3CCOCC3)c2)cc1	BoNT F protease 38.2 | BoNTA LC inh 1 inactive | BoNT-F LC CP1 inactive | Anthrax LF CP1 inactive
Cc1cc(C)c(NC(=O)C2CCCO2)c(C)c1NC(=O)C1CCCO1 (centres undefined)	BoNT F protease 38 | BoNTA LC inh 1 inactive | BoNT-F LC CP1 inactive | Anthrax LF CP1 inactive
CCCCn1c(O)c(C(C)=NCCCN(C)C)c(=O)[nH]c1=O	none
Cc1cccc2cc(C#N)c(NCCNC(=S)NCCCN3CCOCC3)nc12	none
Clc1ccc(-c2nc(N3CCCCC3)nc3ccccc23)cc1	BoNT F protease 58.9, BoNT A protease 31.5 | BoNTA LC inh 1 inactive | BoNT-F LC CP1 inactive | Anthrax LF CP1 inactive
O=C(c1cccs1)c1ccc(-c2cccs2)s1	BoNT A protease 33.4, Anthrax LF inh2 35.2 | BoNTA LC inh 1 inactive | BoNT-F LC CP1 inactive | Anthrax LF CP1 inactive
CN(CC(=O)NCCc1ccc(S(N)(=O)=O)cc1)Cc1c(F)cccc1Cl	BoNT F protease 40 | BoNTA LC inh 1 inactive | BoNT-F LC CP1 inactive | Anthrax LF CP1 inactive
Cc1cc(C)c2[nH]c(=O)c(C(c3nnnn3C(C)(C)C)N(Cc3ccco3)CC3CCCO3)cc2c1 (centres undefined)	Autofluor counter 20853 | BoNTA LC inh 1 inactive | BoNT-F LC CP1 inactive | Anthrax LF CP1 inactive
O=c1[nH]c(SCc2nc3ccccc3c(=O)n2-c2ccccc2C(F)(F)F)nc2ccccc12	none
CC(C)c1ccccc1NS(=O)(=O)N(C)C	none
Clc1ccc(/C=N/NC2=Nc3cccc4cccc2c34)cc1	none
Cc1cc(NC(=O)c2cc3n(n2)C(C(F)(F)F)CC(c2ccc(Cl)c(Cl)c2)N3)no1 (centres undefined)	none
CCn1c(SCc2ccccc2)nnc1C1CCN(S(=O)(=O)c2ccc(OC)cc2)CC1	BoNT F protease 35 | BoNTA LC inh 1 inactive | BoNT-F LC CP1 inactive | Anthrax LF CP1 inactive
COc1ccc(C(=O)Nc2nc(-c3ccccc3)c(C(C)=O)s2)c(OC)c1	none
COc1ccccc1NC(=O)CSc1nnc(C2CCCCC2)n1N	none
COc1ccccc1Cc1c(-c2ccccc2)nc2ccc(Cl)cn12	none (no result: DUSP3 inh, MazEF act)
CC(CN1c2ccccc2Sc2ccccc21)N(C)C (centres undefined)	none
COc1ccc(CCNC(=O)CCSCc2ccccc2F)cc1OC	BoNT F protease 48 | BoNTA LC inh 1 inactive | BoNT-F LC CP1 inactive | Anthrax LF CP1 inactive
CC1(C(=O)NCCC(F)(F)F)Cc2c(-c3cccc(C(N)=O)c3)ccnc2O1 (centres undefined)	none (no result: DUSP3 inh, MazEF act)
CC(/C=C/C=C/c1ccccc1)=N/NC(=O)CNc1ccc(C)cc1	none
Cc1ccc(C(=O)N(CCC2=CCCCC2)c2c(N)n(Cc3ccccc3)c(=O)[nH]c2=O)o1	BoNT A protease 31, Anthrax LF inh2 inconclusive (no result: DUSP3 inh) | BoNTA LC inh 1 inactive | BoNT-F LC CP1 inactive | Anthrax LF CP1 inactive
Cc1ccc(C)c2nc3sc(C(=O)N4CCOCC4)c(N)c3cc12	none | BoNTA LC inh 1 inactive | BoNT-F LC CP1 inactive | Anthrax LF CP1 inactive
COc1ccc(C(=O)NCc2cnn(C)c2)cc1OC1CCN(C(C)C)CC1	none
COCc1nc2ccccc2n1Cc1ccccc1C	none
Cc1ccc(NC(=O)CCNS(=O)(=O)c2ccccc2)cc1S(=O)(=O)N1CCOCC1	none (no result: DUSP3 inh)
Cc1c(NN=C(C#N)C#N)c(=O)n(-c2ccccc2)n1C	none
Cc1ccc(OCc2nnc(SCC(N)=O)n2N)cc1	none
Cc1nnc(SCC(=O)Nc2ccc(N3CCOCC3)cc2)o1	BoNT F protease 42.4 | BoNTA LC inh 1 inactive | BoNT-F LC CP1 inactive | Anthrax LF CP1 inactive
CCN(CC)C(=O)c1ccc(NC(=O)c2cccc(S(=O)(=O)N3CCN(Cc4ccccc4)CC3)c2)cc1	Autofluor counter inconclusive, BoNT A protease 57 (no result: DUSP3 inh) | BoNTA LC inh 1 inactive | BoNT-F LC CP1 inactive | Anthrax LF CP1 inactive
COc1ccccc1NC(=O)c1nnn(Cc2ccccc2)c1NC(=O)C(F)(F)F	none
CCC(C)[C@H](NC(=O)N1CCCCC1)C(=O)OC (some centres undefined)	BoNT F protease inconclusive, Anthrax LF inh2 34.7 | BoNTA LC inh 1 inactive | BoNT-F LC CP1 inactive | Anthrax LF CP1 inactive
Cc1cc(C(=O)Nc2cc(C(C)(C)C)on2)c(C)o1	BoNT F protease inconclusive, Anthrax LF inh2 100.0 | BoNTA LC inh 1 inactive | BoNT-F LC CP1 inactive | Anthrax LF CP1 inactive
CCN1CCN(CCCNC(=O)c2ccc3c(c2)NC(=O)c2ccccc2S3)CC1	none
O=C(NCc1ccccc1)C(c1ccc(F)cc1)N(Cc1ccc2c(c1)OCO2)C(=O)Cn1nnc(-c2cccs2)n1 (centres undefined)	BoNT F protease 50.9 | BoNTA LC inh 1 inactive | BoNT-F LC CP1 inactive | Anthrax LF CP1 inactive
COC(=O)Cc1ccc(NC(=S)N2CCN(c3ccccn3)CC2)cc1	BoNT A protease 178.2, Anthrax LF inh2 64.0 | BoNTA LC inh 1 inactive | BoNT-F LC CP1 inactive | Anthrax LF CP1 inactive
O=C(CN1CCOCC1)NCCc1ccccc1	Anthrax LF inh2 30.6 | BoNTA LC inh 1 inactive | BoNT-F LC CP1 inactive | Anthrax LF CP1 inactive
Cc1ccc(NC(=O)C2(C)CCN2C(=O)Cc2ccc(-c3ccccc3)cc2)cc1 (centres undefined)	none (no result: DUSP3 inh, MazEF act)
O=C(c1ccccc1)c1sc(N2CCCCCC2)nc1-c1ccccc1	BoNT A protease 54, Anthrax LF inh2 34 | BoNTA LC inh 1 inactive | BoNT-F LC CP1 inactive | Anthrax LF CP1 inactive
Cc1nc(N)c(C#N)c(-c2cccnc2)c1C	none
CC1CCN(CCCCOc2ccccc2Br)CC1	BoNT F protease 43 | BoNTA LC inh 1 inactive | BoNT-F LC CP1 inactive | Anthrax LF CP1 inactive
Cc1ccc2nc(-c3ccc(NC(=O)c4ccco4)cc3)[nH]c2c1	none
N=c1n(CCO)c2ccccc2n1Cc1ccccc1Cl	none | BoNTA LC inh 1 inactive | BoNT-F LC CP1 inactive | Anthrax LF CP1 inactive
O=C(CCSc1ccccc1)NC1CCCCCC1	none
O=C(O)c1ccc(/C=N/Nc2ncc(C(F)(F)F)cc2Cl)cc1	none

Compound activity deposited in PubChem by several laboratories.
